Source: PubChem BioAssay (NCI)
About 83,000 compounds went through this panel and 20% of them were active in at least one assay; those are over-represented in the sample as a whole.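 Growth was measured after 48 h exposure to one concentration of compound in 96-well plates. Values under 10 count as active.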 Active and inactive are the calls of the source.

test system: HL-60(TB) leukemia; experiment: NCI-60 one-dose screen, 48 h (100 = growth as untreated, 0 = no growth, -100 = all killed); conditions: 10 µM unless noted

Row | Compound | growth
1 | COc1cc2nnn3c4ncccc4c(N=O)c3c2cc1OC | -31.5% (active)
2 | Cc1nn(-c2ccccc2)c(Oc2c(Cl)cccc2Cl)c1/C=N/N=c1\sc2ccccc2n1C | 43.1% (inactive)
3 | CC1(C)CN(CCNc2nccc(-c3c(-c4cccc(O)c4)nc4sccn34)n2)S(=O)(=O)N1 | 82.5% (inactive)
4 | NS(=O)(=O)c1ccc(-n2nc(C(=O)N/N=C\c3ccc(F)cc3)cc2-c2ccc(Cl)cc2)cc1 | 121% (inactive)
5 | CC(=O)c1ccc(NS(=O)(=O)c2cccc(C(=O)Nc3ccc(Br)cc3)c2)cc1 | 47.3% [25 µM] (inactive)
6 | S=C(Nc1ccccc1)c1ccccn1 | 107% (inactive)
7 | Cc1ccc(-n2cc(-c3ccccc3)c3c2N=NN2CCN=C32)cc1 | 101% (inactive)
8 | Fc1ccc([I+]c2ccc(F)cc2)cc1 | 54.5% (inactive)
9 | COc1cc(/C=C/C(=O)c2ccccc2O)ccc1OCCCOc1cc2c(cc1OC)C(=O)N1CCC[C@H]1C=N2 | -27.4% (active)
10 | NC1[C@H](c2c[nH]c3ccccc23)c2c([nH]c3ccccc23)[C@H]1c1c[nH]c2ccccc12 (some centres undefined) | 119% (inactive)
11 | CC(=O)OCc1cc(-c2nc3ccccc3[nH]c2=O)nn1-c1ccc(Cl)cc1 | 84.5% (inactive)
12 | COc1ccc(C(C#N)=C2C=CC(=NO)C=C2)cc1 | 52.4% (inactive)
13 | Cc1ccc(SCN2CCN(c3cccc(Cl)c3)CC2)cc1 | 111% (inactive)
14 | COc1ccc(-c2nc3ccc(-c4nc5ccc(N6CCN(c7ccccc7)CC6)cc5[nH]4)cc3[nH]2)cc1OC | 16.1% (inactive)
